In the supplement of paper PMC10849652 one finds log2 fold change data, which are given here for twelve targets.

Of roughly 8,800 targets only a part is listed; those with a hit were picked by preference. About 0.5% of all pairs of compound and target were hits. Unmarked numbers belong to inactive results.

What all share (experiment): log2 fold change, soluble protein after heating vs DMSO (PISA); higher = thermal stabilisation; K562 lysate, 10 uM; active = over 0.2 and 3.5 SD of the protein, either way, in both replicates (recomputed)
Compound in experiment [1]: NCC(=O)Nc1ccc(-n2nc(C(F)(F)F)cc2-c2ccc3c(ccc4ccccc43)c2)cc1
The method in brief:
(§1)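 Quantification was by TMTpro 16plex LC-MS/MS with equalised channel sums, applied to the supernatant after 21,000xg for 90 min. Samples were crude K562 extract at 1 mg/mL protein in PBS pH 7.4 with 1 mM MgCl2, treated with 10 μM compound for 30 min, heated for 3 min across 48°C-58°C, pooled and brought to 0.5% NP-40 at 4°C. Values are log-two fold changes in thermal stability relative to solvent controls, from duplicates.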

Compound in experiment [2]: O=C(CCCCCCC(=O)Nc1ccccc1)NO [vorinostat]
The method in brief:
as §1

Compound in experiment [3]: O=C(O)c1ccc2c(c1)nc(Nc1cccc(Cl)c1)c1ccncc12 [silmitasertib]
The method in brief: as §1

Compound in experiment [4]: c1cn2cc(-c3ccc4cn[nH]c4c3)nc(Nc3ccc(N4CCOCC4)cc3)c2n1 [entospletinib]
The method in brief:
as §1

Compound in experiment [5]: O=C1NC(=O)C(c2cnc3ccccn23)=C1c1cn2c3c(cc(F)cc13)CN(C(=O)N1CCCCC1)CC2
The method in brief: as §1

Sequence of UniProt P41247 (P41247 whole entry, looked up): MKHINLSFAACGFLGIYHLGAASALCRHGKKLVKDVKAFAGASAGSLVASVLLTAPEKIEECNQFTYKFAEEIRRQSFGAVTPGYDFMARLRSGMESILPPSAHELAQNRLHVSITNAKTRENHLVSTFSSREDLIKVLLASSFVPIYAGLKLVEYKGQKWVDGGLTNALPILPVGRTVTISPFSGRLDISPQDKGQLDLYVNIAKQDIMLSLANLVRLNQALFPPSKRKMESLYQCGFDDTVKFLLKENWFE
Sequence of UniProt Q9Y5K3 (Q9Y5K3 whole entry, looked up): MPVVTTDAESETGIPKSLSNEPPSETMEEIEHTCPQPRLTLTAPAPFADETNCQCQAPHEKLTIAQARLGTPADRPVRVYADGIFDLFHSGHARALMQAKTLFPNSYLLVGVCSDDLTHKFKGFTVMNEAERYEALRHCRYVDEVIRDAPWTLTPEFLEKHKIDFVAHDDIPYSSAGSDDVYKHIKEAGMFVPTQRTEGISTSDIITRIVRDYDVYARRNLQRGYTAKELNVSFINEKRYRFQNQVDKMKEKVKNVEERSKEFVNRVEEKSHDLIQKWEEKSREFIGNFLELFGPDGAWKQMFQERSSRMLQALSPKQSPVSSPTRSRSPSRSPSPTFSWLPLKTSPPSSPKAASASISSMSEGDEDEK
Sequence of UniProt Q16378 (Q16378 whole entry, looked up): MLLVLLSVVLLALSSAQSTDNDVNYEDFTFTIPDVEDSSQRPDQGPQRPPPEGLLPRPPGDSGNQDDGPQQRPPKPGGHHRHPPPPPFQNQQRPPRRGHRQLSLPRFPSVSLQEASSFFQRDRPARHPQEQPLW
Sequence of UniProt Q9BRQ0 (Q9BRQ0 whole entry, looked up): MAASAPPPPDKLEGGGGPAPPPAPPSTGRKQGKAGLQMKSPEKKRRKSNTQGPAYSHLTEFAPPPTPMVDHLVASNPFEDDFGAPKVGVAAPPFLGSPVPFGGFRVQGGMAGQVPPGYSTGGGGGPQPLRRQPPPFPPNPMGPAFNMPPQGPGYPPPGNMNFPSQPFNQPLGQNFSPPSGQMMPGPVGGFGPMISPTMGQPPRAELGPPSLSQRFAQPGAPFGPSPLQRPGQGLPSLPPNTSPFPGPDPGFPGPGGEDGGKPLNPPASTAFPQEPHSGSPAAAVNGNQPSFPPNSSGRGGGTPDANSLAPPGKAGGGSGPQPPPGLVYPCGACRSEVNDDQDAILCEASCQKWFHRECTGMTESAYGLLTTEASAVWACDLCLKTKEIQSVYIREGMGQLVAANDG
Sequence of UniProt Q99755 (Q99755 whole entry, looked up): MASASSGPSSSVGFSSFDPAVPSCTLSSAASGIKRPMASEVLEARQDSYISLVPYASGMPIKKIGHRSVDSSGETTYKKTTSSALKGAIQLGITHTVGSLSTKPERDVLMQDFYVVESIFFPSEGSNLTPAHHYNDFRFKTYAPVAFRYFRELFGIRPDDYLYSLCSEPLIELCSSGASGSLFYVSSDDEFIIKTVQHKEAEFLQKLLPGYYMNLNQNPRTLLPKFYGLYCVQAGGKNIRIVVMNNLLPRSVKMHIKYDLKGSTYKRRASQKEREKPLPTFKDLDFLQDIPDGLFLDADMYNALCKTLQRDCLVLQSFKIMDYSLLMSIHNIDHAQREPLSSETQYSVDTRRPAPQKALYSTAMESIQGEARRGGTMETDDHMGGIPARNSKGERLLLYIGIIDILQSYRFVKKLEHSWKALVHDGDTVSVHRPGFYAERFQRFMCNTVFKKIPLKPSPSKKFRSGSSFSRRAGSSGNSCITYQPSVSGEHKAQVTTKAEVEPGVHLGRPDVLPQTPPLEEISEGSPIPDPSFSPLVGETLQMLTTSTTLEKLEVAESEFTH
Sequence of UniProt Q96PU8 (Q96PU8 whole entry, looked up): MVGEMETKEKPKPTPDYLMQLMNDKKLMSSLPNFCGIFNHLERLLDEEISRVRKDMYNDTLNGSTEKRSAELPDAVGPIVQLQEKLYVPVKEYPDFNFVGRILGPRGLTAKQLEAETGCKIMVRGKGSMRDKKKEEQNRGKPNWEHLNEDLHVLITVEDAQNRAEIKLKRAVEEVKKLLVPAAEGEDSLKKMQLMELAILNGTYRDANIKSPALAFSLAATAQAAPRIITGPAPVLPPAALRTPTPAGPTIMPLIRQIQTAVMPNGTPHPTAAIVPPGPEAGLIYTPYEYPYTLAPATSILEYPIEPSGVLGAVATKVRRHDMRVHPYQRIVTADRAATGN
Sequence of UniProt Q9Y570 (Q9Y570 whole entry, looked up): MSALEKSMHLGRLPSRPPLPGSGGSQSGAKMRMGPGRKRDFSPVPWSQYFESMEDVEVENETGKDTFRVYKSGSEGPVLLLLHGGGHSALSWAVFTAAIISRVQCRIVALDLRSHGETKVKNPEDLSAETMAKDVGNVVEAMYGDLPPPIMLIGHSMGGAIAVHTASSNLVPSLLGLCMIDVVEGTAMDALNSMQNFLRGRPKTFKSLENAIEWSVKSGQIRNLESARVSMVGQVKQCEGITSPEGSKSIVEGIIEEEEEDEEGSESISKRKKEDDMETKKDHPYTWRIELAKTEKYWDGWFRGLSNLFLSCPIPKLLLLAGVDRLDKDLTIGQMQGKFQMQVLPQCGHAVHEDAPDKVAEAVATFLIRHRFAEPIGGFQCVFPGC
Sequence of UniProt Q96C36 (Q96C36 whole entry, looked up): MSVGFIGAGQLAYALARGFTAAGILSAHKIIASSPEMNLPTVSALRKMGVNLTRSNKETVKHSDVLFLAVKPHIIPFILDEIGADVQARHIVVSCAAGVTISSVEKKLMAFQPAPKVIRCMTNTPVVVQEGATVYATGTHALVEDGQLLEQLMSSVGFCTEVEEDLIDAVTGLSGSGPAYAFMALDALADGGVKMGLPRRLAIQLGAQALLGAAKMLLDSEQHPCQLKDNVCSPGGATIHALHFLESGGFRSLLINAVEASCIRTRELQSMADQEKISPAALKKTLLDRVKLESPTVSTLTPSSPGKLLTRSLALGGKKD
Sequence of UniProt O60237 (O60237 whole entry, looked up): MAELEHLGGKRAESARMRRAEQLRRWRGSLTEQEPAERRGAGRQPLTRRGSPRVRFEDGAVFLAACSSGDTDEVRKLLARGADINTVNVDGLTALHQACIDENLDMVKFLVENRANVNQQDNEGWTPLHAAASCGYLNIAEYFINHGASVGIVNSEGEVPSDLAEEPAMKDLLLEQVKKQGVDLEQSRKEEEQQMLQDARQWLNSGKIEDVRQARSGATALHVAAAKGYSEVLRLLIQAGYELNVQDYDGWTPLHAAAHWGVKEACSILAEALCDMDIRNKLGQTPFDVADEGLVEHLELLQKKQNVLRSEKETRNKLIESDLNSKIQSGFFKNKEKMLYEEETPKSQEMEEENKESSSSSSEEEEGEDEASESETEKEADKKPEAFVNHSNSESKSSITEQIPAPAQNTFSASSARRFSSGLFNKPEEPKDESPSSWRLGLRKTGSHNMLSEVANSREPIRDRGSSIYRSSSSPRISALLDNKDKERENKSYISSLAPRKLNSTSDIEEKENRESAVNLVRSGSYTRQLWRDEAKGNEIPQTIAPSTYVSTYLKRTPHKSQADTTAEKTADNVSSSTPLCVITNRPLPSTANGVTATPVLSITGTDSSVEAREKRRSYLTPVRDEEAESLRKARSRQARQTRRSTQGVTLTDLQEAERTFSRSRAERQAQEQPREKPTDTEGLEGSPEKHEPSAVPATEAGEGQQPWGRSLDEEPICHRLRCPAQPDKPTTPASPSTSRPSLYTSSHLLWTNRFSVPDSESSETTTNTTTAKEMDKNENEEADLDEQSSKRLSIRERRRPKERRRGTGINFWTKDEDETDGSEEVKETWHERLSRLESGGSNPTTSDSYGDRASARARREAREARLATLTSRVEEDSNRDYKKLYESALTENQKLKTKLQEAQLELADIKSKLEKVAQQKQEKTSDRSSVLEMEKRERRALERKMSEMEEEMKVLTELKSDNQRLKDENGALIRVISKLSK

For the target PRR4 (UniProt Q16378), the log2 fold change is 0.009 in experiment [1], 0.229 in experiment [2], -0.176 in experiment [3] and 0.302 in experiment [4].
Consider PPP1R12B isoform 6 (UniProt O60237), for which the log2 fold change in experiment [1] is 0.168; in experiment [2], -0.063; in experiment [3] it was 0.091; in experiment [5], -0.005; in experiment [4] it was -0.052.
Take PNPLA4 (UniProt P41247): the results for the log2 fold change in experiment [1], in experiment [5] and in experiment [4] were -0.012, -0.093 and -0.046, respectively.
In the case of PYGO2 (UniProt Q9BRQ0), the log2 fold change in experiment [2] was 0.151; in experiment [3] it was -0.067; in experiment [5] it was -0.003; in experiment [4], 0.269 (active).
Regarding PIP5K1A (UniProt Q99755), the log2 fold change was -0.014 in experiment [2], -0.033 in experiment [3] and 0.047 in experiment [5].
On to PYCR2 (UniProt Q96C36), for which the log2 fold change in experiment [1] was 0.002; in experiment [2] it was 0.1; in experiment [3] it was -0.008; in experiment [5] it was 0.015; in experiment [4] it was 0.
As to PHOSPHO2 (UniProt C9JD35), the log2 fold change in experiment [5] was 0.004; in experiment [4], 0.155.
As for QKI (UniProt Q96PU8), the log2 fold change is -0.008 in experiment [1]; -0.147 in experiment [2]; 0.021 in experiment [3]; 0.045 in experiment [5]; 0.007 in experiment [4].
As to PLXND1 (UniProt Q9Y4D7), the log2 fold change was -0.132 in experiment [2], 0.174 in experiment [3] and 0.018 in experiment [5].
As for PPME1 (UniProt Q9Y570), the values for the log2 fold change in experiment [2], in experiment [3] and in experiment [4] were -0.673 (active), 0.185 and -0.063, respectively.
On to PCYT1B (UniProt Q9Y5K3), for which the log2 fold change was -0.03 in experiment [1]; 0.064 in experiment [2]; -0.062 in experiment [3]; -0.027 in experiment [5]; 0.002 in experiment [4].
For the target PCBP2 (UniProt F8W0G4), the log2 fold change in experiment [1] is 0.083; in experiment [2], -0.058; in experiment [3], 0.025; in experiment [4] it was -0.088.
